# Screening results from PubChem BioAssay.
# Mito fusion act: mitochondrial division inhibition or fusion activation; S. cerevisiae fusion-defective mutant growth rescue, CellTiterGlo 48 h; 320,000 tested, 0.23% active; AID 485298; Potency, µM (doses to about 46.1 µM), without a hit: at the highest dose growth rescue (activation), hits mostly activators; note: % of control where 0% means no effect; nearly all actives have a fitted effect of over 45% in size
#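 Temperature-sensitive fusion-defective S. cerevisiae (e.g. fzo1-1, mgm1-5) were grown with compound in YPEG medium (3% ethanol, 3% glycerol) for 48 hours at 37C. Growth rescue was measured as viability by CellTiterGlo luminescence after 10 minutes at ambient.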
# TDP-43 yeast inh: inhibitors of TDP-43 toxicity in yeast; TDP-43 expressing yeast growth rescue, BacTiter-Glo, 24 h; Potency, µM (highest dose often 46.1 µM), inactives show at the highest dose growth rescue (activation), actives largely listed as activators; 410,000 tested, 1.8% active; note: % of control where 0% means no effect; nearly all actives have a fitted effect of over 50% in size
#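 Yeast expressing TDP-43 (pregrown in raffinose, seeded at OD600=0.02 in galactose medium) exposed to compounds 24 hr at 30 deg C. Growth read by BacTiter-Glo luminescence; rescue of toxicity appears as increased signal.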
# ERG Ets-DNA blk: blocks human ERG Ets domain binding to DNA. fluorescence polarization, His-ERG Ets domain / labelled DNA. Potency, µM (top dose mostly 76.9 µM), inactives show at the top dose FP activity, negative = inhibition, actives largely listed as inhibitors. 370,000 tested, 0.028% active. AID 624246; active = well fitted inhibition curve with a large enough effect in the polarisation, with a control signal flat; inconclusive = small, poorly fitted or top-dose-only effect, or effect the other way, or a change in a side signal; inactive = no such curve, though single readings can be large or run the other way; the % refers to the polarisation;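 note: polarization taken with two DNA probes labelled with fluorescein and Texas red; % of control where 0% means no effect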
# Target sequence (P11308 whole entry, looked up, the tested form may be a part): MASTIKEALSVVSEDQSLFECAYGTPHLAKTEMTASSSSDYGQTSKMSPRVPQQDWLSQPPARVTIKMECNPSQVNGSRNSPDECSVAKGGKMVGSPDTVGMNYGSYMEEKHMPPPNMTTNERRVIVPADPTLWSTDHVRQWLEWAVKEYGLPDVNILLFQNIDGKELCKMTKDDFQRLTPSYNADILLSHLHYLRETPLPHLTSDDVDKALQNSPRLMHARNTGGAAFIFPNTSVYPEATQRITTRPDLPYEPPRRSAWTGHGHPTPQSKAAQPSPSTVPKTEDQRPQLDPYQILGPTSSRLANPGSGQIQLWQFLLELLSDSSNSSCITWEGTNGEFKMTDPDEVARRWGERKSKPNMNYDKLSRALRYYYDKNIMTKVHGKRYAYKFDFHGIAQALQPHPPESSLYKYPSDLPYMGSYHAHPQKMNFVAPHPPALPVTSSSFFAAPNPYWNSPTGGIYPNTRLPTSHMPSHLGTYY
#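 His-tagged ERG Ets domain (1 uM in the protein solution; 300mM KCl, 50mM Tris-HCl, 1mM EDTA, 1mM DTT, pH 7.5) received compound, then a probe mix of 5 nM fluorescein-DNA and 100nM Texas-615-DNA. Fluorescence polarization was read for both dyes.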
# FUS suppressor: suppressors of FUS proteinopathy in yeast; S. cerevisiae FUS-expressing, growth rescue, OD600, 24 h; AID 1347120; 390,000 tested, 0.24% active; Potency, µM (doses to about 76.6 µM), usual class: activators;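 note: plate controls were DMSO vehicle for no effect and reference control for full effect; nearly all actives have a fitted effect of over 55% in size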
#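 Absorbance at 600 nm, taken 24hr after compound addition, measured rescue of FUS-yeast growth at 30C. Induction used 2% galactose with seeding at OD 0.005. Controls: CP55940 from 92uM final, DMSO only.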
# aSyn rescue: alpha-synuclein toxicity inhibition in yeast | Yeast expressing alpha-synuclein, growth rescue, BacTiter-Glo, 24 h | Potency, µM (titrated, usually from 46.1 µM), inactives show at the top dose growth rescue (activation), usual class: activators | 370,000 tested, 0.14% active; note: % of control where 0% means no effect; nearly all actives have a fitted effect of over 65% in size
#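 Readout is rescue of growth in alpha-synuclein-expressing yeast, so inhibitors of toxicity appear as activators. Growth after 24 hr at 30 deg C in galactose medium is quantified by luminescence.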
# Abeta rescue: restores growth of yeast expressing A-beta42 peptide; yeast expressing A-beta42, growth rescue, OD600, 48 h; response scale: 0% DMSO, 100% iron-clioquinol control; Potency, µM (top dose mostly 46.1 µM), most hits filed as activators; 410,000 tested, 0.063% active; note: nearly all actives have a fitted effect of over 55% in size
#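 Yeast growth medium received pinned compounds, then yeast cells expressing toxic A-beta were added; plates incubated at 30 C for 48 hr. Growth read as absorbance at 600 nm, normalized to DMSO and equimolar FeCl3 plus clioquinol controls.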
# Numbers without * were called inactive; i = inactive; ? = inconclusive; · = not tested or not shown; ! = repeats disagree; [ ] = another dose, or the depositor's remark. Shown are actives, neighbours in structure and some others; about 2.2% of the full set was active somewhere. Unless noted, calls come from the whole dose curve; as a rule, active = well fitted curve in the direction sought with a large enough effect; inconclusive = small, poorly fitted or top-dose-only effect, or another doubt; inactive = no such curve, though single readings can be large; an effect the other way counts as inactive or inconclusive. Potency is the fitted concentration of half-maximal effect.
SMILES,Mito fusion act,TDP-43 yeast inh,ERG Ets-DNA blk,FUS suppressor,aSyn rescue,Abeta rescue
CC(C)N(C(=O)[C@H]1C[C@H](CC(=O)NCc2ccco2)C(=O)N2CCc3c([nH]c4ccc(Cl)cc34)[C@]12C)C(C)C,·,35µM*,-1%,?,22%,i
CC(C)Oc1ccc(C(CCN)C2CCCCC2)cc1 (centres undefined),-47%,-9%,4%,i,-6%,?
O=S1(=O)CC(N2CCSCC2)CN1Cc1cn(Cc2ccccc2)nn1 (centres undefined),·,25%,·,i,-4%,i
C[C@@H]1CN([C@H](C)CO)C(=O)c2cc(NC(=O)Nc3ccc(C(F)(F)F)cc3)ccc2O[C@H]1CN(C)C(=O)Nc1ccc(F)cc1,·,-16%,1%,28µM*,1%,i
O=C(N/N=C/c1c[nH]c2ccccc12)C1COc2ccccc2O1 (centres undefined),-2%,13%,-6%,i,1%,i
COc1ccc(-c2nc(CSCC(=O)NCc3ccccc3Cl)c(C)o2)cc1OC,·,25µM*,-1%,i,·,i
CCOC(=O)c1ccc(N=c2scc(C)n2CC)cc1,7%,-7%[0.397 µM],-1%,i,7%,i
COC(=O)[C@]12C[C@H](CC(=O)NCCc3ccccc3OC)C(=O)N(Cc3cccc4ccccc34)C1=C[C@H](COCc1ccccc1)O[C@@H]2C,·,·,·,16µM*,·,·
N/C(=N\OC(=O)c1ccco1)c1cccc([N+](=O)[O-])c1,-1%,?,12%,i,-4%,i
COc1ccc(N2CCN(C(c3nnnn3C3CCCC3)C(C)C)CC2)cc1 (centres undefined),13µM*,-4%,7%,i,5%,i
CCCc1ccc(C2Sc3ccccc3NC3=C2C(=O)c2ccccc23)cc1 (centres undefined),·,10%,-12%,i,·,i
O=C(Cc1ccccc1[N+](=O)[O-])OCC(=O)c1ccccc1Br,·,13µM*,1%,i,2%,i
CN(CC1COc2ccccc2O1)C(=O)CSc1ncnc2sccc12 (centres undefined),8%,18µM*,-2%,?,10%[1.84 µM],i
COC(=O)c1cc(-c2ccc3ccccc3c2)c(=O)n2c1CCC2,·,·,·,i,·,·
COc1ccc([C@H]2CC(=O)C=C(c3ccc(NC(C)=O)cc3)C2)cc1OC,-12%,9%,-4%,i,2%,i
Nc1nnc(SCC(=O)NNC(=O)c2ccccc2)s1,3%,12%,4%,i,-6%,i
CC(=O)c1ccc([N+](C)(C)C)cc1,·,·,·,·,-3%,·
Cc1ccc(Nc2nc(-c3sc(C)nc3C)cs2)cc1,-5%,20µM*,-1%,i,-3%,i
c1ccc(-c2csc(Nc3ccccn3)n2)cc1,-9%,?,3%,i,-25%,?
Cc1ccc(C(=O)NC2CCc3ccccc3C2=O)cc1 (centres undefined),-3%,14µM*,-4%,i,-3%,i
Cc1cccc(-c2cc3nc(-c4ccccc4)cc(N4CCC5(CC4)OCCO5)n3n2)c1,?,35µM*,0%,i,3%,i[9.22 µM]
COC(=O)[C@@]12CCCCC3=C1N(CCC3)C(=O)[C@H]2CC(=O)NCc1ccccc1,·,·,·,i,·,·
CCCOc1ccc2c3c(c(=O)oc2c1OCCC)CCCC3,-1%,19%,1%,i,-15%,i
COC(=O)c1ccc(Cl)c(NS(=O)(=O)c2ccc3c(c2)OCCO3)c1,19%,25µM*,-1%,i,6%,i
CCC[C@H]1[C@@H](OC(=O)N2CCCC2)CC[C@@]23CCCN2C(=O)CCC[C@@H]13,·,·,·,i,·,·
SMILES,Mito fusion act,TDP-43 yeast inh,ERG Ets-DNA blk,FUS suppressor,aSyn rescue,Abeta rescue
Cc1cc(NC(=O)N2CCC(CN3CCOCC3)CC2)ccc1Br,·,-3%,8%,i,·,i
O=C(Nc1cccc(F)c1)c1cccnc1NCCc1ccccc1,?,33%,-5%,i,-1%,i
Cc1nc(-c2ccccn2)nc(SCC(=O)c2ccccc2)c1Cl,0%,18µM*,-4%,i,7%,i
Cc1cccc(N2CCN(C(=O)CS(=O)(=O)Cc3nc(-c4ccccc4F)oc3C)CC2C)c1 (centres undefined),29%,19%,15%,32µM*,9%,i
O=C(COC(=O)c1cccnc1Cl)c1cccc(Cl)c1,-6%,11µM*,2%,i,·,i
CC(=O)c1ccc(NC(=O)c2ccc([N+](=O)[O-])o2)cc1,-19%,16µM*,7%,i,-53%,i
CC(=O)Oc1ccc2nc(-c3ccco3)oc(=O)c2c1,-1%,-8%,-2%,i,2%,i
CN1CCN(S(=O)(=O)c2ccc3ccccc3c2)CC1,-2%,19%,4%,i,4%,i
CCn1ncc(Cl)c1C(=O)NC(=S)Nc1ccccc1Br,7%,5.6µM*,0%,i,-26%,i
COc1ccc2c(c1OC)C(=O)OC2,14%,4%,3%,i,?,i
CNC(=O)/C(C#N)=C/c1c(N2CCN(c3ccccc3)CC2)nc2c(C)cccn2c1=O,-1%,-2%,7%,i,3%,i
CCCC(CC)Sc1nc2c([nH]1)c(=S)n(C)c(=O)n2C (centres undefined),·,35µM*,-1%,·,7%,i
COc1ccc(NC(=O)c2cc(-c3ccc(F)cc3OC)n[nH]2)c(OC)c1,·,20%,·,i,-7%,i
Cc1oc(-c2ccccc2F)nc1CS(=O)(=O)CC(=O)NC(C)CCc1ccccc1 (centres undefined),11µM*,-14%,-3%,i,5%,i
Cc1ccc(-c2nc(C)c(CCNC(=O)c3ccccc3Br)s2)cc1,·,?,-2%,i,-2%,i
Cc1nc(-c2ccc(F)cc2)sc1CCNC(=O)c1ccccc1C(F)(F)F,·,13µM*,5%,i,·,i
COc1ccc(CCn2c(N)c(C(=O)NCc3ccco3)c3nc4ccccc4nc32)cc1,14%,18%,0%,·,21%,i
CC(=O)NC(c1ccccc1)c1nc(-c2ccc(C)c(C)c2)cs1 (centres undefined),·,20µM*,·,i,-8%,i
COc1ccc(C(=O)NC(=S)NNC(=O)Cc2cccs2)cc1,-7%,10µM*,-1%,i,10µM*,8.9µM*
N#CC1C(=O)c2ccccc2C1c1ccccc1 (centres undefined),·,26%,5%,·,-58%,i
O=C(CC(c1ccccc1)c1ccccc1)OCn1nnc2ccccc2c1=O,13%,18µM*,0%,i,14%,i
CCOc1cc(/C=C2\C(=O)ON=C2c2ccccc2)ccc1OC,-2%,13µM*,-5%,i,15%,i
CCC(=O)N(C)C[C@@H]1[C@H](c2ccc(C3=CCCCC3)cc2)[C@H](CO)N1C(=O)CC,·,·,·,i,·,·
